From PubChem BioAssay
Tg IFNy HTS = inhibitors of Toxoplasma gondii growth with IFN-gamma; activity change, negative = inhibition, % (test concentration not listed); Toxoplasma gondii growth in IFN-gamma-treated host cells; active compounds read low; AID 1259416; actives 3.8% (n = 69,000); in the data active = activity change below about -70%, passing the limit was not always enough;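 also: host cells are HeLa cells infected with Toxoplasma gondii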
* hit, by the source's call; i = inactive; ! = not confirmed by another sample. This is one part of a sample in which hits are shown more often than they occur.

SMILES	Tg IFNy HTS
COc1ccc(-c2cc3c(=O)n(Cc4nc(-c5ccccc5OC)oc4C)ccn3n2)cc1OC	293.8
Cc1ccc(CN2CCc3ccc(=O)n(Cc4cccnc4)c3CC2)o1	31.8
CCN1C(=O)CCc2cc(C(=O)NC(C)C)ccc21	35.5
Cc1c(CN(C)c2ccc(-c3nccn3C)nn2)[nH]c2ccccc12	-95.9*
COc1cccc(-n2c(=O)c(C(=O)NCc3cc(F)cc(F)c3)c(O)c3cccnc32)c1	-101.3*
COc1cccc(S(=O)(=O)N(C)C[C@@H]2OCc3ccccc3-c3c(n(C)c4ccccc34)C(=O)N([C@H](C)CO)C[C@@H]2C)c1	-56.5
COc1ccc2c(c1)NC1(CCN(S(=O)(=O)c3ccc(Br)s3)CC1)c1cccn1-2	13.3
CCOC(=O)c1c(NC(=O)c2cc(-c3ccccc3)nc3ccc(C)cc23)sc(C)c1C	22.3
CCn1ncnc1CN(C)Cc1cccc2cnccc12	-20.6
CCOc1ccc(NC(=O)Cn2c(C)cc(C)nc2=O)cc1	19.5
Cc1cccc(C(=O)N2CCc3ncnc(C4CCOC4)c3CC2)n1 (stereo not drawn)	191.2
O=C(Nc1cnn(-c2ncncc2N2CCCCC2)c1)C1CCCC1	-33.3
CC[C@@H]1C[C@H](C(F)(F)F)n2nc(C3CCN(C(=O)c4cc(C(C)C)on4)C3)cc2N1 (stereo partly drawn)	242.5
CCCCc1ncc(CN2CCC3(CC2)C(=O)N(C(C)C)C(=O)N3CCOC)[nH]1	10.6
O=C(O)CC1SC(c2ccc(Oc3ccc(C(F)(F)F)cn3)cc2)=NC1=O (stereo not drawn)	-16.1
O=c1[nH]cnc2c1ncn2[C@H]1CC[C@@H](CO)O1	8.7
O=c1ccc2c([nH]1)CCC(NCc1ccc3c(c1)OCO3)C2 (stereo not drawn)	28.0
Cc1c(Cl)cccc1NC(=O)CN1C(=O)CCc2cc(S(=O)(=O)N3CCCCC3)ccc21	-11.4
CC(=O)Nc1cccc(-c2cnn3cccnc23)c1	-49.9
CCC(=O)Nc1cccc(OCC(=O)N2CCN(c3ncccn3)CC2)c1	3.1
CC(C)c1ccc(C(NC(=O)CCc2ccccc2)c2ccc3cccnc3c2O)cc1 (stereo not drawn)	-102.0*
Cc1cnn(Cc2nc(-c3ccc(NC(=O)c4cccs4)cc3)oc2C)c1	-75.8*
CCOc1ccc(Nc2nc(-c3ccc(OC)cc3)nc3ccccc23)cc1	-42.6
Cc1c(S(=O)(=O)NCC(c2cccnc2)c2cn(C)c3ccccc23)cnn1C(F)F (stereo not drawn)	-14.0
O=C(O)c1ccc2cc(-c3ccc(O)c(C45CC6CC(CC(C6)C4)C5)c3)ccc2c1	-74.3*
SMILES	Tg IFNy HTS
Cn1nccc1-c1cc(C(=O)Nc2nc(-c3ccccn3)cs2)c2ccccc2n1	-100.9*
COc1ccc(CNC(=O)Cn2ncc3c(N4CCCCC4)ncnc32)cc1OC	170.1
O=C(Nc1ccc2nsnc2c1)c1ccccc1Cl	395.6
Cc1ccc(Nc2nc(C(=O)Nc3c(C)cc(C)cc3C)nc3ccccc23)cc1	-59.7
CCc1nccc(CN2CCCOc3c(cccc3OC)C2)n1	3.5
O=C(Nc1ccc(Oc2c(F)c(F)c(F)c(F)c2F)cc1)OC1CCN2Cc3ccccc3N=C12 (stereo not drawn)	-98.8*
COc1cc2c(cc1CCNS(=O)(=O)c1ccc3c(c1)sc(=O)n3C)CCC2	-17.3
C#C[C@]1(O)CC[C@H]2[C@@H]3CCc4cc(O)ccc4[C@H]3CC[C@@]21C	-78.9*!
c1csc(-c2nnc3n2C2(CCCC2)Cc2ccccc2-3)c1	-97.5*
Cc1noc(-c2cc(=O)n(CC(=O)NC3CCCC3)c3ccccc23)n1	68.0
Cc1noc(C)c1NC(=O)Nc1ccc2c(c1)C(=O)N([C@H](C)CO)C[C@H](C)[C@H](CN(C)S(=O)(=O)c1cccs1)OCCCC[C@H](C)O2	261.9
CCc1c(C)nn(CC(=O)NCc2nn(C)c3ccc(C)cc23)c1C	-0.8
Cc1ccc(-c2nc(Cn3nnc(C(=O)NCc4ccco4)c3C)c(C)o2)cc1	-0.3
CCO[C@H]1OC(=O)C[C@@H]1NC(=O)[C@@H]1CCCN1C(=O)[C@@H](NC(=O)c1ccc(N)c(Cl)c1)C(C)(C)C	4.6
C=C(C)[C@@H]1CC[C@]2(C(=O)O)CC[C@]3(C)[C@H](CC[C@@H]4[C@@]5(C)CC[C@H](OC(=O)CC(C)(C)C(=O)O)C(C)(C)[C@@H]5CC[C@]43C)[C@@H]12	-73.2*
Cc1c(-c2nccn2Cc2cc(C(C)C)no2)c(=O)n(-c2ccccc2)n1C	-31.7
CCOc1ccc2nc(SCc3ccccc3)c(C#N)cc2c1	-102.5*
CCCNC(=O)N(C)C[C@H]1Oc2cc(C#C[C@@H](C)O)ccc2S(=O)(=O)N([C@@H](C)CO)C[C@@H]1C	11.6
Cc1cccc(CN2CCN(C(=O)c3cc(C)c(C)n(C)c3=O)C(C)C2=O)c1 (stereo not drawn)	-4.6
Cc1csc(NC(=O)CN2CCC(c3ccc(F)cc3)CC2)n1	8.9
FC(F)(F)c1ccc2nc(SCc3cc(Cl)cc4c3OCOC4)[nH]c2c1	-80.7*
O=C(c1ccccc1Br)N1CCc2c([nH]c3ccccc23)C1c1ccc(Cl)cc1 (stereo not drawn)	357.5
Cc1cc(C)n(C)c(=O)c1C(=O)NCc1ccc(-c2ccccn2)s1	66.5
Cc1ccc(NC(=O)c2nc(Nc3ccccc3)c3ccccc3n2)c(C)c1	-41.4
CN(C)C(=O)COC[C@@]12COC[C@@H]1CN(CC1CCC1)C2	27.3
SMILES	Tg IFNy HTS
COc1ccccc1C(=O)Nc1ccc(-c2nc(Cn3cccn3)c(C)o2)cc1	-25.1
O=C(Cn1c(=O)cc(C(=O)N2CCc3ccccc3C2)c2ccccc21)Nc1cccc(Cl)c1	4.2
COc1ccc(NC(=O)CSc2nc3ccc(C)cc3cc2C#N)cc1	92.9
Cc1cc(C)n(C)c(=O)c1C(=O)N(Cc1ccccn1)CC1CCCO1 (stereo not drawn)	41.0
O=C(c1ccccc1)N1CCc2c([nH]c3ccccc23)C1c1ccc(Cl)cc1 (stereo not drawn)	-99.2*
CCS(=O)(=O)N1CCC2(CC(=O)N(c3cnn(C)c3)C2)C1 (stereo not drawn)	4.6
COc1cccc(CNC(=O)c2cc3c(s2)CCN3C(=O)CN(C)C)c1	-6.3
COc1cc(NC(=O)c2nc(Nc3ccc(Cl)cc3)c3ccccc3n2)cc(OC)c1OC	-52.1
CN(C)Cc1cnc2n1CCN(C(=O)Cc1ccsc1)CC2	-2.9
CCCCOc1ccc(CC(=O)NO)cc1	-100.1*!
COc1cccc(-c2nc3c(s2)CN(S(=O)(=O)c2ccc(C)cc2)CC3)c1	-53.6
CCCCOC(=O)N1CCc2c(nc(N(C)C)[nH]c2=O)C1	-15.9
CCCc1c(C(=O)OCC)cnn1-c1ncc(C(=O)OC)c(C(F)(F)F)n1	-19.2
CCOc1ccc(C(=O)C(C)=O)c(OCC)c1	34.5
Fc1cccc(CN2CCN(Cc3cnc(C4CCCCC4)nc3)CC2)c1	1.4
CC(=O)Nc1ccc(NC(=O)CN2C(=O)CCc3cc(S(=O)(=O)N4CCC(C)CC4)ccc32)cc1	23.0
COCC#Cc1ccc2c(c1)O[C@H](CN(C)C(=O)C1CCOCC1)[C@H](C)CN([C@@H](C)CO)S2(=O)=O	50.6
CCCC(=O)Nc1cc2c(cc1OC)NC(=O)CC2c1cccc2nsnc12 (stereo not drawn)	-2.7
COc1ccc(CN2CCC(n3nnc4c(=O)[nH]c(C(C)(C)C)nc43)CC2)cc1OC	-1.4
C=CCN1C(=O)CCCC12CCCN(C(=O)CCc1ccccc1)C2 (stereo not drawn)	-5.6
CCOCCCNC(=O)c1nc(Nc2ccc(C)cc2)c2ccccc2n1	-54.7
COc1cccc(-c2nc3c(s2)CN(S(=O)(=O)c2ccc(C(C)C)cc2)CC3)c1	-36.6
C#CC1(O)CCC2C3CCC4=Cc5oncc5CC4(C)C3CCC21C (stereo not drawn)	-86.5*
O=C(NCc1cnc2n1CCN(Cc1ccsc1)C2)C1CC1	13.9
O=C(c1ccoc1)N1CCCn2c(nc(Cn3ccnc3)cc2=O)C1	-7.0
SMILES	Tg IFNy HTS
Cc1ccc(NC(=O)c2c3c(-c4ccccc4)ncnc3n3ccccc23)cn1	39.3
COc1cc(NC(=O)Cn2ncc3c(N4CCC(C)CC4)ncnc32)cc(OC)c1OC	12.5
O=C(c1cnn2c1CCCC2)N1CCCC1c1ccccn1 (stereo not drawn)	22.1
CC(C)CNC(=O)N1CCC2(COCc3cnc(N4CCOCC4)nc32)C1 (stereo not drawn)	4.9
CC(C)c1nc(Cc2ccc3c(c2)OCO3)n(-c2ccccn2)n1	1.6
O=C(C1CCOCC1)N1CCC2(CC1)CCN(c1ncccn1)C2	4.3
